Assay results taken from the supplement of paper PMC12340641.
The full ranking holds about 1,000 compounds; the median of “relative growth in counter assay (no AraC = 100%, AraC + DMSO = 0%)” is about -1.1, and the highest 2% start at about 20. The list comes from a sample in which the highest values are over-represented; it also holds similar structures and randomly drawn compounds.

Test system: HEK293FT dCK*-only
Assay: relative growth in counter assay (no AraC = 100%, AraC + DMSO = 0%); higher = more growth rescue independent of IKZF1
Conditions: compound concentration: 5 uM; AraC concentration: 0.3 uM; overnight pretreatment + 4 days AraC
Procedure: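 Growth recovery screen of the molecular-glue-like (Specs) library. HEK293FT cells expressing a dCK*-IKZF1 fusion (primary) or dCK* alone (counter) were pretreated overnight with compound at 5 uM, then given 0.3 uM AraC for 4 days. Hoechst nuclei were counted by imaging. Primary: normalised to pomalidomide (100%) and DMSO (0%), mean of 2 replicates. Counter: normalised to no-AraC (100%) and AraC+DMSO (0%), single replicate.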

| SMILES | relative growth in counter assay |
| --- | --- |
| CCCCc1cnc(Nc2cccc(C3CCN(C(=O)[C@@H]4CCCN4CCO)CC3)n2)s1 | 2.3% |
| CC(Oc1ccccc1)C(=O)Nc1ccc(S(=O)(=O)Nc2ncccn2)cc1 (stereo not given) | 0.06% |
| Cc1cccc(Nc2nc(-c3sc(NC(=O)c4ccccc4)nc3C)cs2)n1 | 60.5% |
| COc1cccc(OC)c1C(=O)Nc1ccc(S(=O)(=O)Nc2nccc(C)n2)cc1 | -1.58% |
| Nc1ccc(C(=O)N2CCCC2c2cccc(Nc3nccs3)n2)cn1 (stereo not given) | -0.6% |
| CCCc1cnc(Nc2cccc(C3CCN(C(=O)C4CCCCN4CCCO)CC3)n2)s1 (stereo not given) | -21.2% |
| CCCCc1cnc(Nc2cccc(C3CCN(C(=O)C(C)(C)NC(=O)COC)CC3)n2)s1 | -10.6% |
| CC(=O)N1CCCC(c2csc(Nc3ccc(C)cn3)n2)C1 (stereo not given) | 2.06% |
| O=C(/C=C/c1ccccc1)N1CCCC(c2csc(Nc3ccccn3)n2)C1 (stereo not given) | 34.8% |
| Cc1csc(Nc2cccc(C3CN(C(=O)Cn4nc(C)ccc4=O)CCO3)n2)n1 (stereo not given) | -2.02% |
| CC(=O)N1CCCC1c1cccc(Nc2nc(C)cs2)n1 (stereo not given) | -5.77% |
| Cc1cc(NS(=O)(=O)c2ccc(NC(=O)COc3ccc(C(C)C)cc3)cc2)nc(C)n1 | -0.57% |
| Cn1nccc1/C=C/C(=O)N1CCCC(c2csc(Nc3ccccn3)n2)C1 (stereo not given) | 29% |
| Cc1ccc(OCC(=O)Nc2ccc(S(=O)(=O)Nc3cc(C)nc(C)n3)cc2)c(C)c1 | -2.7% |
| O=C(Nc1ccc(S(=O)(=O)Nc2ncccn2)cc1)Oc1ccccc1 | -1.98% |
| Cc1nc(Nc2cccc(C3CCCN3C(=O)c3cc4ccc(F)cc4[nH]3)n2)sc1C (stereo not given) | 9.01% |
| Cc1cnc(Nc2cccc(C3CCN(C(=O)C4(NC(=O)C(C)C)CCCCC4)CC3)n2)s1 | -24.4% |
| CCCc1cnc(Nc2cccc(C3CCN(C(=O)[C@@H](N)C(C)O)CC3)n2)s1 (stereo not given in full) | -24.9% |
| COc1ccccc1OCC(=O)Nc1ccc(S(=O)(=O)Nc2nc(C)cc(C)n2)cc1 | -7.04% |
| CCCc1cnc(Nc2cccc(C3CCN(C(=O)C4CCCCC4)CC3)n2)s1 | -19.4% |
| O=C(CCCOc1ccccc1)Nc1ccc(S(=O)(=O)Nc2ncccn2)cc1 | 2.79% |
| NC(=O)CN1CCCCC1c1csc(Nc2ccccn2)n1 (stereo not given) | 8.38% |
| CCCC(=O)Nc1ccc(S(=O)(=O)Nc2nc(C)cc(C)n2)cc1 | -9.14% |
| Cc1cc(C)nc(SCC(=O)Nc2ccc(S(=O)(=O)Nc3ncccn3)cc2)n1 | 19.9% |

| SMILES | relative growth in counter assay |
| --- | --- |
| CNC(=O)C(c1cccc(Nc2ncc(C)s2)n1)C1CCN(C(=O)[C@H](CC(C)C)NC(=O)OC(C)(C)C)CC1 (stereo not given in full) | 8.97% |
| CC(=O)Nc1ccc(-c2csc(Nc3ccc(Cl)cn3)n2)cc1 | -4.91% |
| Cc1cc(NS(=O)(=O)c2ccc(NC(=O)c3cc4ccccc4o3)cc2)nc(C)n1 | -3.17% |
| Cc1csc(Nc2cccc(C3CCCN3C(=O)c3cnc(C)nc3C)n2)n1 (stereo not given) | -4.08% |
| Cc1csc(Nc2cccc(C3CCCN3CC(N)=O)n2)n1 (stereo not given) | 16.8% |
| CC(=O)N1CCCC(c2csc(Nc3ccccn3)n2)C1 (stereo not given) | 0.33% |
| Cc1cnc(Nc2cccc(C(CO)C3CCN(C(=O)c4cccc(Cl)c4F)CC3)n2)s1 (stereo not given) | -1.22% |
| Cc1ccc(Cl)cc1NC(=O)CSc1nnc2c(n1)[nH]c1ccc(F)cc12 | -2.7% |
| Cc1csc(Nc2cccc(C3CCCN3C(=O)c3cn4cc(Cl)ccc4n3)n2)n1 (stereo not given) | 22.3% |
| Cc1cc(NS(=O)(=O)c2ccc(NC(=O)C3COc4ccccc4O3)cc2)nc(C)n1 (stereo not given) | -10.4% |
| Cc1ccn(CCC(=O)N2CCOC(c3cccc(Nc4ncc(C)s4)n3)C2)n1 (stereo not given) | -1.16% |
| Cc1cc(C)nc(NS(=O)(=O)c2ccc(NC(=O)CSc3nccn3C)cc2)n1 | 2.1% |
| COc1cccc(C(=O)Nc2ccc(S(=O)(=O)Nc3ncccn3)cc2)c1 | -5% |
| Cc1cnc(Nc2cccc(C3CN(C(=O)C4(c5ccccc5)CC4)CCO3)n2)s1 (stereo not given) | -7.66% |
| Cc1cnc(NC(=O)CN2CCC(c3cccc(Nc4ncc(C)s4)n3)CC2)s1 | -16.5% |
| CCCc1cnc(Nc2cccc(C3CCN(C(=O)C(C)(C)NC(=O)COC)CC3)n2)s1 | -2.68% |
| O=C(Nc1ccc(S(=O)(=O)Nc2ncccn2)cc1)c1ccc(Br)cc1 | 1.1% |
| Cc1ccnc(Nc2nc(-c3sc(NC(=O)c4ccccc4)nc3C)cs2)c1 | 68.2% |
| Cc1nc(Nc2cccc(C3CCN(CC(=O)N4CCC(C)CC4)CC3)n2)sc1C | 26.6% |
| COc1ccc(CCC(=O)N2CCOC(c3cccc(Nc4nc(C)cs4)n3)C2)cc1 (stereo not given) | 19.5% |
| Cc1cnc(Nc2cccc(C3CN(C(=O)CCC4CCCCC4)CCO3)n2)s1 (stereo not given) | -1.73% |
| COc1nccnc1NS(=O)(=O)c1ccc(NC(=S)NC(=O)/C=C/c2cccs2)cc1 | 8.21% |
| CCCc1cnc(Nc2cccc(C3CN(C(=O)C4CCCCC4)CCO3)n2)s1 (stereo not given) | -12.3% |
| COc1ccc(N2C(=O)c3ccc(Oc4ccccc4)cc3C2=O)cc1 | -22.4% |

| SMILES | relative growth in counter assay |
| --- | --- |
| Cc1cc(C)cc(OCC(=O)Nc2ccc(S(=O)(=O)Nc3cc(C)nc(C)n3)cc2)c1 | 7.68% |
| CCCC(C)C(=O)Nc1ccc(S(=O)(=O)Nc2nccc(C)n2)cc1 (stereo not given) | -3.64% |
| CC(C)(N)C(=O)N1CCC(c2cccc(Nc3ncc(-c4cccnc4)s3)n2)CC1 | -23.8% |
| Cc1cnc(Nc2cccc(C3CN(C(=O)C(C)(C)C)CCO3)n2)s1 (stereo not given) | -10.3% |
| CC(=O)N1CCC(Cc2cccc(Nc3nc(C)cs3)n2)CC1 | 24.3% |
| CC1(C)C=C(CC(=O)N2CCOC(c3cccc(Nc4nccs4)n3)C2)CC(C)(C)N1 (stereo not given) | 6.81% |
| COc1ccc(N2CC(C(=O)Nc3ccc(S(=O)(=O)Nc4nc(C)cc(C)n4)cc3)CC2=O)cc1 (stereo not given) | 7.32% |
| Cc1cc(C)nc(NS(=O)(=O)c2ccc(NC(=O)CCN3C(=O)c4ccccc4C3=O)cc2)n1 | -7.05% |
| O=C(CS(=O)(=O)c1ccccc1)Nc1ccc(S(=O)(=O)Nc2ncccn2)cc1 | 8.67% |
| CN(C)CC(=O)N1CCCC1c1cccc(Nc2nccs2)n1 (stereo not given) | -0.55% |
| CS(=O)(=O)Nc1ccc(S(=O)(=O)Nc2ncccn2)cc1 | 3.46% |
| COCC(=O)N1CCOC(c2cccc(Nc3nc(C)cs3)n2)C1 (stereo not given) | 2.47% |
| CC(=O)N1CCC(c2csc(Nc3ccc(F)cn3)n2)CC1 | 4.68% |
| COc1cccc(CCC(=O)N2CCOC(c3cccc(Nc4ncc(C)s4)n3)C2)c1 (stereo not given) | 6.36% |
| Cc1cc(C)nc(NS(=O)(=O)c2ccc(NC(=O)CCl)cc2)n1 | 23.6% |
| Cc1csc(Nc2cccc(C3CN(C(=O)CCCc4ccc(F)cc4)CCO3)n2)n1 (stereo not given) | 36.2% |
| Cc1ccc(OCC(=O)Nc2ccc(S(=O)(=O)Nc3ncccn3)cc2)cc1C | 2.12% |
| Cc1cc(C)nc(NS(=O)(=O)c2ccc(NC(=O)C(C)Oc3ccccc3F)cc2)n1 (stereo not given) | 5.27% |
| NCC(=O)N1CCC(c2cccc(Nc3ncc(Cl)s3)n2)CC1 | -23.9% |
| Cc1nc(Nc2cccc(C3CN(CC(=O)N4CCC(C)CC4)CCO3)n2)sc1C (stereo not given) | 7.05% |
| O=C(O)CCCCCNc1cccc2c1C(=O)N(C1CCC(=O)NC1=O)C2=O (stereo not given) | 1.33% |
| CC(C)C(=O)N1CCCC1c1csc(Nc2ccccn2)n1 (stereo not given) | 6.43% |
